# Measurements from PubChem BioAssay (NCATS).
# Inconclusive results are not listed. Where a call stands in place of a potency, no number is given. Active and inactive are the calls of the source. Calls come from the whole dose curve; as a rule, active = well fitted inhibition curve with a large enough effect; inconclusive = small, poorly fitted or top-dose-only effect; inactive = no such curve, though single readings can be large or run the other way. Where a SMILES comes first, the peptide text is derived from it. The star is where a group is joined. Cbz = O=C(OCc1ccccc1)*; CH2Cl = ClC*
# Legend:
# [1] = tested on: Zika virus NS2B-NS3 protease (unlinked complex); assay: Primary screen GU Rhodamine qHTS for Zika virus inhibitors: Unlinked NS2B-NS3 protease assay (AID 1347159); note: nearly all actives have a fitted effect of over 60% in size; note: potency is the fitted concentration of half-maximal effect
# Method in brief: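 Noncovalent NS2B hydrophilic domain/NS3 protease complex (25 nM final) in 10 mM Tris-HCl pH 8.0, 0.01% Tween 20, preincubated 15 min with compounds (up to 114 microM), then 1.5 microM Rhodamine110 substrate. Fluorescence change over 15 min fitted to 4-parameter Hill.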
# [2] = tested on: Zika virus NS2B-NS3 protease (linked construct); assay: Primary screen NINDS Rhodamine qHTS for Zika virus inhibitors (AID 1347160); note: nearly all actives have a fitted effect of over 55% in size
# Method in brief: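 Purified NS2B-NS3 protease with the NS2B hydrophilic domain joined by a flexible linker (25 nM) in 10 mM Tris-HCl pH 8.0, 0.01% Tween 20, preincubated 15 min at RT with compound; Rhodamine110 peptide substrate 1.5 µM; fluorescence change over 15 min; 4-parameter Hill fit.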
SMILES,Potency [1],Potency [2]
C=CS(=O)(=O)NC1CCN(C(=O)CNc2cc(I)c(Cl)cc2OC)CC1,inactive,inactive
O=C(NCC1CCN(Cc2cccc(Cl)c2)CC1)[C@@H]1CCCN(c2ncnc3c2nc2n3CCCC2)C1,inactive,inactive
Nc1cccc(CNC(=O)c2ccc(Oc3ccc(OCc4cccc(F)c4)cc3)nc2)c1,inactive,inactive
O=C(O)CCc1nccc2c1[nH]c1ccccc12,inactive,inactive
C[C@@H]1O[C@@H](O[C@H]2[C@@H]3C=CO[C@@H](O[C@@H]4O[C@H](CO)[C@@H](O)[C@H](O)[C@H]4O)[C@@H]3[C@@]3(CO)O[C@@H]23)[C@H](O)[C@H](OC(=O)/C=C/c2ccccc2)[C@H]1O,inactive,inactive
CC(=O)N1CCN(CCOc2ccc(C3CCN(C4=Nn5c(nnc5C(F)(F)F)CC4)CC3)cc2)CC1,inactive,inactive
C/C(=C/C=C\C=C\Cc1cnco1)[C@@H](O)C(C)(C)C(N)=O,inactive,inactive
C=CC(=O)Nc1ccc2ncnc(Nc3cccc(Br)c3)c2c1,44.7 µM (active),inactive
CC(C)(O)C1CC(=O)C2(C)C(CCC3(C)C(c4ccoc4)OC(=O)C4OC432)C12CCC(=O)OC2 (centres undefined),inactive,inactive
O=C(NC[C@H]1CN(c2ccc(N3CCOCC3=O)cc2)C(=O)O1)c1ccc(Cl)s1,inactive,inactive
O=S(=O)(NCc1cccc2ccccc12)c1cc(Cl)c(Oc2cccc(N3CCNCC3)c2)s1,inactive,inactive
Cc1cc(C(=O)Nc2cc(Nc3ccc4c(/C=C/c5ccccn5)n[nH]c4c3)ccc2F)n(C)n1,inactive,inactive
CC(=O)N[C@H]1[C@H](O[C@H]2CC[C@@]3(C)C(CC[C@]4(C)C3CC=C3C5CC(C)(C)CC[C@]5(C(=O)O)C(O)C[C@]34C)C2(C)C)O[C@H](CO[C@@H]2O[C@H](C)[C@H](O)[C@H](O)[C@H]2O[C@@H]2OC[C@@H](O)[C@H](O)[C@H]2O)[C@@H](O)[C@@H]1O (some centres undefined),inactive,inactive
O=C(Nc1nnc(-c2ccc3c(c2)OCCO3)o1)C1CCCCC1,inactive,inactive
COc1ccc([C@H]2Cc3cccc(O)c3C(=O)O2)cc1OC,inactive,inactive
COC(=O)c1ccc2c(c1)nc(NC(=O)c1ccccc1)n2CCCc1ccccc1,inactive,inactive
CC(C)(O)/C=C/C(=O)[C@](C)(O)[C@H]1[C@H](O)C[C@@]2(C)[C@@H]3CC=C4[C@@H](C[C@H](O[C@@H]5O[C@H](CO)[C@@H](O)[C@H](O)[C@H]5O)C(=O)C4(C)C)[C@]3(C)C(=O)C[C@]12C,inactive,inactive
Cc1nc(Nc2ccc(F)cc2)nc(N2CCc3ccccc3C2C)c1C (centres undefined),inactive,inactive
C[C@H]1[C@H](/C=C/c2ccc(-c3ccccc3C#N)cn2)[C@@H]2[C@@H](C)OC(=O)[C@@H]2C[C@@H]1C,inactive,inactive
CC(C)C(C)C(O)C1CC23CC(=O)C4(O)C(=C2CCC3C1C)C=CC1(O)CC(O)CCC14C (centres undefined),inactive,inactive
O=C(C1CCCCC1)N(CCN1CCN(c2ccccc2O)CC1)c1ccccn1,inactive,inactive
CCc1cc(C(N)=O)ccc1-n1nc(C(C)C)c2c(-n3cnc(-c4cnn(C)c4)c3)ccnc21,inactive,inactive
CC(=O)C1=CCC2C3CC=C4CC(O)CC(O)C4(C)C3C(O)CC12C (centres undefined),inactive,inactive

SMILES,Potency [1],Potency [2]
C=C1C(=O)OC2C3=C(C)C(=O)CC3C(C)CC(O)C12 (centres undefined),inactive,inactive
Nc1nc2c(s1)CCN(Cc1ccc(Cl)cc1)CC2,inactive,inactive
O=C(Nc1ccccc1C(=O)NC1CCCCNC1=O)c1cc2ccccc2s1 (centres undefined),31.6 µM (active),inactive
CC(C)C[C@H](NC(=O)CNC(=O)OCc1ccccc1)C(=O)N[C@@H](Cc1ccccc1)C(=O)CCl (Cbz-Gly-Leu-Phe-CH2Cl),inactive,inactive
CN1CCN(C2CCN(C(=O)Nc3cc(Oc4ccc(NC(=O)C5(C(=O)Nc6ccc(F)cc6)CC5)c(F)c4)ccn3)CC2)CC1,inactive,inactive
CCCCc1c(-c2ccc(OC)cc2)[nH]c2nccnc12,inactive,inactive
Clc1ccc(Cn2c(Cc3ccccc3)nc3ccccc32)cc1,inactive,inactive
Fc1ccc(-c2nc(-c3ccccc3F)[nH]c2-c2ccncc2)cc1,inactive,inactive
CC(=O)OC1C(O)CC2(C)C(CCC3(C)C2CC=C2C4C5(CCC(CO[C@@H]6O[C@H](CO)[C@@H](O)[C@H](O)[C@H]6O)(OC5=O)C4(C)O)C(O)CC23C)C1(C)C (some centres undefined),inactive,inactive
Cc1cc(C)c(-n2cc(C)c3c(Cl)nc(C)nc32)c(C)c1,inactive,inactive
O=C(Nc1ccnc(NC(=O)C2CC2)c1)c1c(Cl)cccc1Cl,inactive,inactive
CC(=O)O[C@H]1[C@@]2(O)C[C@H](C)[C@H](OC(=O)c3ccccc3)[C@@H]2[C@@H](OC(=O)CO)[C@]2(OC(C)=O)C[C@H]3C(=O)C(C)(C)C[C@@H]3[C@@]1(C)[C@H]2OC(C)=O,inactive,inactive
CC(=O)O[C@H]1CC2C(COC(=O)CC(C)C)=CO[C@@H](OC(=O)CC(C)C)C2[C@]12CO2 (some centres undefined),inactive,inactive
CCN(CC)CCCS(=O)(=O)N[C@H](CCc1ccccc1)c1nc(Cc2ccc(Br)cc2)no1,inactive,inactive
CN(C)C(=O)Nc1cccc(-c2ccc(N(C)C)cc2)c1,inactive,inactive
C=C1C(=O)O[C@@H]2[C@H]1CC[C@H](C)C(CCC(=O)O)C2(C)O (some centres undefined),inactive,inactive
CCN(Cc1cc(Nc2nc(C)cn3c(-c4cn[nH]c4)cnc23)sn1)C(C)(C)CO,inactive,inactive
CCN1CCC[C@@H]1CNC(=O)c1ccc2c(c1)NC(=O)c1cccc(C)c1S2,inactive,inactive
CC#CCn1c(N2CCCC(N)C2)nc2c1c(=O)n(Cc1nc(C)c3ccccc3n1)c(=O)n2C (centres undefined),inactive,inactive
CC(=O)O[C@@H]1[C@@H](O)[C@H](O[C@@H]2[C@@H](O)[C@@H](O)[C@H](O[C@H]3[C@H](O[C@H]4[C@H](O[C@H]5CC[C@@]6(C)C(CC[C@]7(C)C6CC=C6[C@@H]8CC(C)(C)CC[C@]8(C(=O)O)CC[C@]67C)[C@]5(C)CO)O[C@H](CO)[C@@H](O)[C@@H]4O)OC[C@@H](O)[C@@H]3O)O[C@H]2C)OC[C@H]1O (some centres undefined),inactive,inactive
C=C1CC[C@@H]2[C@](C)(CO)[C@H](O)CC[C@@]2(C)[C@@H]1/C=C/C1=CCOC1=O,inactive,inactive
COc1ccc([C@H]2OC[C@H]3O[C@@H](O[C@H]4[C@@H]2NC[C@@H]4O)[C@H](O)[C@H]3O)cc1,inactive,inactive
COc1cc(C#N)ccc1S(=O)(=O)Nc1ccc2c(c1)cc(C)c(=O)n2C,inactive,inactive

SMILES,Potency [1],Potency [2]
CNC(C)C(=O)NC(C(=O)N1CCCC1C(=O)Nc1snnc1-c1ccccc1)C1CCCCC1 (centres undefined),inactive,inactive
Cc1ccc(-c2cn3c4c(sc3n2)CCCC4)cc1,inactive,inactive
Cc1c(NC(=O)OCC2COCCN2)cn2ncnc(Nc3ccc4c(cnn4Cc4cccc(F)c4)c3)c12 (centres undefined),inactive,inactive
COCc1c(Cl)ccc2c1CC[C@H]2c1ncc[nH]1,inactive,inactive
CC(C)(F)CC(NC(c1ccc(-c2ccc(S(C)(=O)=O)cc2)cc1)C(F)(F)F)C(=O)NC1(C#N)CC1 (centres undefined),inactive,inactive
C=C1C(=O)OC2/C=C(\C)CC3C=C(CC/C=C(\C)CCC12)C(=O)O3 (centres undefined),inactive,inactive
COc1ccc(N2CCN(C(=O)c3cc4c(s3)-c3ccccc3S(=O)(=O)C4)CC2)cc1,inactive,inactive
N#Cc1cc(CN2CCC(Nc3ncnc4sc(Cl)cc34)CC2)ccc1F,inactive,inactive
C[C@@H]1O[C@@H](O[C@H]2[C@H](O[C@H]3CC[C@@]4(C)C(CC[C@]5(C)C4C=C[C@]46OC[C@@]7(CCC(C)(C)C[C@H]74)[C@@H](O[C@@H]4O[C@@H](C)[C@H](O)[C@@H](O)[C@H]4O)C[C@]65C)[C@]3(C)CO)O[C@H](CO)[C@@H](O)[C@@H]2O[C@@H]2O[C@H](CO)[C@@H](O)[C@H](O)[C@H]2O)[C@H](O)[C@H](O)[C@H]1O (some centres undefined),inactive,inactive
OC1CCC(Nc2nc(-c3ccccc3)nc3[nH]ccc23)CC1 (centres undefined),inactive,inactive
C#CC(=O)N(c1ccc(OC)cc1OC)C(C(=O)NCC(=O)OCC)c1cccs1 (centres undefined),inactive,inactive
O=C(Nc1ccccc1)N1CCN(c2nc(-c3ccccc3)ns2)CC1,inactive,inactive
CNc1cccc(CCOc2ccc3c(c2)CN(CC(F)(F)F)C(=O)[C@H](CC(=O)O)C3)n1,inactive,inactive
CCOc1ccc(-n2c(C(C)N(Cc3cccnc3)C(=O)Cc3ccc(F)c(C(F)(F)F)c3)nc3ncccc3c2=O)cc1 (centres undefined),inactive,inactive
C=CC(=O)N1CCC[C@@H](n2nc(-c3cccc(C(=O)Nc4ccc(C(C)C)c(C)c4)c3)c3c(N)ncnc32)C1,inactive,inactive
Cc1cc2c(c(=O)o1)C=C1CC[C@H]([C@H](C)Cn3cnc(=N)c4[nH]cnc43)C[C@@H]1O2,inactive,inactive
CC(O)(C(=O)C1CC1(CO)COC1OC(CO)C(O)C(O)C1O)C1C(O)CC2C3CC=C4CC(O)CC(O)C4(C)C3C(O)CC21C (centres undefined),inactive,inactive
CCO[C@H]1CN(C2CCC(O)(c3ccc4c(c3)OCO4)CC2)C[C@@H]1NC(=O)CNC(=O)c1cccc(C(F)(F)F)c1 (some centres undefined),inactive,inactive
NCC1CCN(c2nccc(-c3ccc4ccccc4c3)n2)CC1,inactive,inactive
COc1ccc(Cl)c(Nc2ncnc3cc(OCC4CCN(C)CC4)c(OC)cc23)c1,inactive,inactive
O=C(NCCCCCCCCNC(=O)C(Cl)Cl)C(Cl)Cl,inactive,inactive
